Experimental data reported in PubChem BioAssay AID1159580 (chemical genetic matrix, 2015).
The whole screen tested about 5,500 compounds, of which about 2,000 (36%) were called active. Roughly 18% stayed inconclusive and do not appear here. No stated cut-off is given here; in the data, active means normalized growth mostly below about 0.91 (no sharp cut-off); inconclusive means no clear call, values can overlap the other calls; inactive means mostly above about 0.92. This is one part of the list.

Experiment: chemical genetic growth profiling, strain panel (AID 1159580);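 further: tested at 20 µM; growth read once vehicle control cultures reached saturation at 30 °C; 1 = growth at the plate median or of vehicle wells; lower values mean less growth of the strain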
Conditions: growth OD

Measured: normalized growth

C=C1c2cccc(O)c2C(O)=C2C(=O)[C@]3(O)C(O)=C(C(N)=O)C(=O)[C@@H](N(C)C)[C@@H]3[C@@H](O)[C@H]12
inactive: S. cerevisiae deletion strains, locus YJR075W, strain HOC1, hits give low values 0.992 | S. cerevisiae deletion strains, locus YKL009W, strain mrt4, hits give low values 1.03 | S. cerevisiae deletion strains, locus YKL068W, hits give low values 0.989 | S. cerevisiae deletion strains, locus YKL085W, strain MDH1 (second series), hits give low values 0.978 | S. cerevisiae deletion strains, locus YKL085W, strain MDH1, hits give low values 0.978 | S. cerevisiae deletion strains, locus YKL160W, strain elf1, hits give low values 1.02 | S. cerevisiae deletion strains, locus YKL190W, strain CNB1, hits give low values 0.992 | S. cerevisiae deletion strains, locus YKR001C, strain vps1, hits give low values 0.961 | S. cerevisiae deletion strains, locus YKR026C, strain gcn3, hits give low values 0.994 | S. cerevisiae deletion strains, locus YLL001W, strain dnm1, hits give low values 1.01 | S. cerevisiae deletion strains, locus YLL026W, hits give low values 1.02 | S. cerevisiae deletion strains, locus YLL041C, strain sdh2, hits give low values 1.02 | S. cerevisiae deletion strains, locus YLR027C, strain aat2, hits give low values 1.01 | S. cerevisiae deletion strains, locus YLR039C, strain RIC1, hits give low values 0.94 | S. cerevisiae deletion strains, locus YLR058C, strain SHM2, hits give low values 0.975 | S. cerevisiae deletion strains, locus YLR102C, strain apc9, hits give low values 1 | S. cerevisiae deletion strains, locus YLR113W, strain HOG1, hits give low values 0.986 | S. cerevisiae deletion strains, locus YLR221C, strain rsa3, hits give low values 0.996 | S. cerevisiae deletion strains, locus YLR258W, strain gsy2, hits give low values 1 | S. cerevisiae deletion strains, locus YLR262C, strain YPT6 (second series), hits give low values 1.01 | S. cerevisiae deletion strains, locus YLR262C, strain YPT6, hits give low values 0.967 | S. cerevisiae deletion strains, locus YLR268W, strain sec22, hits give low values 0.905 | S. cerevisiae deletion strains, locus YLR320W, strain mms22, hits give low values 1.01 | S. cerevisiae deletion strains, locus YLR330W, strain CHS5, hits give low values 0.969 | S. cerevisiae deletion strains, locus YLR342W, strain FKS1 (second series), hits give low values 0.979 | S. cerevisiae deletion strains, locus YLR342W, strain FKS1, hits give low values 1.01 | S. cerevisiae deletion strains, locus YLR357W, strain rsc2, hits give low values 1.01 | S. cerevisiae deletion strains, locus YLR370C, strain arc18, hits give low values 1.02 | S. cerevisiae deletion strains, locus YLR371W, strain rom2, hits give low values 0.991 | S. cerevisiae deletion strains, locus YLR384C, strain iki3, hits give low values 1.03 | S. cerevisiae deletion strains, locus YLR418C, strain cdc73, hits give low values 0.972 | S. cerevisiae deletion strains, locus YML016C, strain PPZ1, hits give low values 0.979 | S. cerevisiae deletion strains, locus YML032C, strain rad52, hits give low values 0.959 | S. cerevisiae deletion strains, locus YML120C, strain ndi1, hits give low values 1.01 | S. cerevisiae deletion strains, locus YML124C, strain tub3, hits give low values 0.991 | S. cerevisiae deletion strains, locus YMR058W, strain fet3, hits give low values 0.986 | S. cerevisiae deletion strains, locus YMR078C, strain ctf18, hits give low values 1 | S. cerevisiae deletion strains, locus YMR125W, strain sto1, hits give low values 0.998 | S. cerevisiae deletion strains, locus YMR129W, hits give low values 0.998 | S. cerevisiae deletion strains, locus YMR205C, strain PFK2, hits give low values 1.02 | S. cerevisiae deletion strains, locus YMR223W, strain ubp8, hits give low values 0.992 | S. cerevisiae deletion strains, locus YMR231W, strain pep5, hits give low values 1.01 | S. cerevisiae deletion strains, locus YMR263W, strain SAP30, hits give low values 0.976 | S. cerevisiae deletion strains, locus YMR307W, strain GAS1, hits give low values 1.02 | S. cerevisiae deletion strains, locus YNL067W, strain RPL9B, hits give low values 0.95 | S. cerevisiae deletion strains, locus YNL071W, strain lat1, hits give low values 1.03 | S. cerevisiae deletion strains, locus YNL128W, strain TEP1, hits give low values 0.976 | S. cerevisiae deletion strains, locus YNL153C, strain GIM3, hits give low values 0.925 | S. cerevisiae deletion strains, locus YNL183C, strain NPR1, hits give low values 0.922 | S. cerevisiae deletion strains, locus YNL209W, strain ssb2, hits give low values 1.01 | S. cerevisiae deletion strains, locus YNL233W, strain BNI4, hits give low values 0.965 | S. cerevisiae deletion strains, locus YNL248C, strain rpa49, hits give low values 1.06 | S. cerevisiae deletion strains, locus YNL250W, strain rad50, hits give low values 0.987 | S. cerevisiae deletion strains, locus YNL271C, strain bni1, hits give low values 0.954 | S. cerevisiae deletion strains, locus YNL298W, strain CLA4, hits give low values 0.981 | S. cerevisiae deletion strains, locus YNL307C, strain MCK1, hits give low values 1 | S. cerevisiae deletion strains, locus YNL322C, strain KRE1 (second series), hits give low values 1.01 | S. cerevisiae deletion strains, locus YNL322C, strain KRE1, hits give low values 0.991 | S. cerevisiae deletion strains, locus YNR049C, strain mso1, hits give low values 1.04 | S. cerevisiae deletion strains, locus YNR052C, strain pop2, hits give low values 0.982 | S. cerevisiae deletion strains, locus YOL006C, strain TOP1, hits give low values 0.891 | S. cerevisiae deletion strains, locus YOL012C, strain htz1 0.75 | S. cerevisiae deletion strains, locus YOL147C, strain pex11, hits give low values 0.995 | S. cerevisiae deletion strains, locus YOR001W, strain rrp6, hits give low values 1.04 | S. cerevisiae deletion strains, locus YOR061W, strain CKA2, hits give low values 0.979 | S. cerevisiae deletion strains, locus YOR069W, strain VPS5, hits give low values 1 | S. cerevisiae deletion strains, locus YOR070C, strain gyp1, hits give low values 1 | S. cerevisiae deletion strains, locus YOR080W, strain dia2, hits give low values 1.02 | S. cerevisiae deletion strains, locus YOR083W, strain WHI5, hits give low values 1.01 | S. cerevisiae deletion strains, locus YOR106W, strain vam3, hits give low values 1.01 | S. cerevisiae deletion strains, locus YOR136W, strain idh2, hits give low values 1 | S. cerevisiae deletion strains, locus YOR144C, strain elg1, hits give low values 1 | S. cerevisiae deletion strains, locus YOR184W, strain ser1, hits give low values 0.98 | S. cerevisiae deletion strains, locus YOR231W, strain MKK1, hits give low values 0.964 | S. cerevisiae deletion strains, locus YOR265W, strain rbl2, hits give low values 1.01 | S. cerevisiae deletion strains, locus YOR270C, strain vph1, hits give low values 1 | S. cerevisiae deletion strains, locus YOR290C, strain snf2, hits give low values 0.998 | S. cerevisiae deletion strains, locus YOR316C, strain cot1, hits give low values 0.988 | S. cerevisiae deletion strains, locus YPL051W, strain arl3, hits give low values 1 | S. cerevisiae deletion strains, locus YPL055C, strain LGE1, hits give low values 0.951 | S. cerevisiae deletion strains, locus YPL078C, strain atp4, hits give low values 1.03 | S. cerevisiae deletion strains, locus YPL106C, strain sse1, hits give low values 0.995 | S. cerevisiae deletion strains, locus YPL240C, strain hsp82, hits give low values 1.01 | S. cerevisiae deletion strains, locus YPL241C, strain CIN2, hits give low values 0.998 | S. cerevisiae deletion strains, locus YPL256C, strain CLN2, hits give low values 0.964 | S. cerevisiae deletion strains, locus YPR119W, strain clb2, hits give low values 0.994 | S. cerevisiae deletion strains, locus YPR141C, strain kar3, hits give low values 0.981 | S. cerevisiae deletion strains, locus YPR163C, strain tif3, hits give low values 0.992 | S. cerevisiae deletion strains, locus YPR167C, strain met16, hits give low values 0.983 | S. cerevisiae deletion strains, strain wtn01, hits give low values 0.932 | S. cerevisiae strains, strain wild type, hits give low values 0.969
